The full list was thinned out, with hits kept by preference.
ERK EGF block – blocks ERK signaling stimulated by EGF | 0.41% of 130,000 active | AID 1454 | HEK293-V1b, EGF-stimulated phospho-ERK AlphaScreen | Potency, µM (series often up to 11.5 µM), inactives show at the highest dose activity change, negative = inhibition, actives largely listed as inhibitors; active means well fitted inhibition curve with a large enough effect;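 further: plate controls were stimulated vehicle wells for no effect and unstimulated vehicle basal for full effect; nearly all actives have a fitted effect of over 55% in size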
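Stably V1b-transfected HEK293 cells; 30 min compound, then EGF 25 nM final for 5 min at 37C; 10 min lysis; phospho-ERK by AlphaScreen after 5 hr beads at room temperature.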
Starred values were filed as active, the others as inactive; ! = not active in a repeat; [ ] = another dose, or the depositor's remark. Potency means the concentration at half of the fitted maximal effect.

SMILES | ERK EGF block
Cc1ccc2c(c1)-c1c(ssc1=S)C(C)(C)N2C(=O)c1ccco1 | 13µM*
C=C[C@@H]1CN2CC[C@@H]1C[C@H]2[C@H](O)c1ccnc2ccc(OC)cc12 | 2%
CN(C)c1ccc(-c2nc(NCc3cccnc3)c3ccccc3n2)cc1 | 20%
CC(C)Oc1ccc(Nc2ncnc3ccccc23)cc1 | -7%
C[C@H]1[C@H](NC(=O)/C(=N/OC(C)(C)C(=O)O)c2csc(N)n2)C(=O)N1S(=O)(=O)O (stereo in doubt) | 5%[25.7 µM]
C/C(N)=C(/C#N)C(=O)COC(=O)c1cc2c(s1)CCCC2 | -20%
Cc1cc(C)c(C)c(N=Nc2nc3ccccc3n2C)c1C | 14µM*
CCCOc1ccc(Br)cc1-c1cc(-c2ccc(Cl)cc2)[nH]c1-c1ccncc1 | -4%
CC(C)OC(=O)/C(=C/c1ccco1)c1ccccc1 | -6%[57.5 µM]
CCNc1c([N+](=O)[O-])c(=O)oc2ccccc12 | -2%
OCC1OC([S-])[C@H](O)C(O)C1O.[Au+] (stereo not given in full) | -14%
CCC[C@@H]1C[C@@]1(CCC)C(NC(=O)c1ccccc1)c1cccc(Cl)c1 (stereo not given in full) | 4%
COC(=O)C1(C(C)=O)CC2=CC[C@@H]3C(=O)N(c4ccccc4)C(=O)[C@@H]3[C@@H]2Cc2ccccc2[C@@H]1C[N+](=O)[O-] (stereo not given in full) | -15%
O=[N+]([O-])c1ccc(O)c(Nc2ncnc3ccc(Br)cc23)c1 | 25µM*
CC1(C)CC[C@]2(C(=O)O)CC[C@]3(C)C(=CCC4[C@@]5(C)CC[C@H](O)C(C)(C)[C@@H]5CC[C@]43C)C2C1 (stereo not given in full) | -7%
CCCCC[C@H](O)/C=C/C=C\C=C\[C@@H](O)C/C=C\CCCC(=O)O | 7%
O=C(OC(c1ccccc1)c1nccc2ccccc12)c1cc([N+](=O)[O-])cc([N+](=O)[O-])c1 (stereo not given) | 16µM*
CC(C)=CCC/C(C)=C\COc1c2ccoc2cc2oc(=O)ccc12 | -3%
COC(=O)[C@H](COC(C)(C)C)NC(=O)O[C@@H]1Cc2cc(OC)ccc2O[C@H]1c1cccc(OC)c1 | 6%
COc1ccc(S(=O)(=O)N2CCOCC2)cc1Br | 1%
Cc1ccc(S(=O)(=O)OCCc2ccccc2)cc1 | -12%
COc1ccccc1NS(=O)(=O)c1cc(NC(=S)NCC2CCCO2)ccc1C (stereo not given) | 6%
COCCNC(=O)c1cnn2c(C(F)F)cc(-c3ccc(C)cc3)nc12 | -12%
Cc1cccc2sc(NNC(=O)c3cc(-c4cccs4)nc4ccccc34)nc12 | 13µM*
CCOC(=O)NC[C@H](Cc1ccc(OCCc2nc(-c3ccccc3)oc2C)cc1)N/C(C)=C\C(=O)c1ccc(C(F)(F)F)cc1 | 8%
SMILES | ERK EGF block
COC(=O)/C(=C\C(=O)c1ccc([N+](=O)[O-])cc1)Nc1ccc(OC)cc1 | 13µM*
CC1(OC(=O)c2ccco2)C(=O)C2=COC(C3CC3)=CC2=C(Br)C1=O (stereo not given) | -3%
Cc1sc2ncnc(N/N=C/c3ccc(O)cc3)c2c1C | -2%
COc1ccc(NC(=O)N2CCC3(CC2)CCN(C(=O)c2ccco2)CC3)cc1 | 10%
COc1ncc2nc(-c3cc(F)cc(F)c3)c(=O)n(CCC#N)c2n1 | -7%
CCCCCCCCCCCCCCCCCCOC[C@H](COP(=O)([O-])OCC[N+](C)(C)C)OC(C)=O | -14%
CC(C)[C@H](NC(=O)c1ccccc1)C(=O)OCc1nc2scc(-c3ccccc3)c2c(=O)[nH]1 | 35µM*
CCCCNc1nc(C)nc2c1nc(-c1ccccc1)n2CCCN(C)C | 0%
CNC[C@H](O)c1ccc(OC(=O)C(C)(C)C)c(OC(=O)C(C)(C)C)c1 | -1%[25.7 µM]
Nc1nc(-c2ccc([N+](=O)[O-])cc2)c(C(=O)Nc2ccc(Cl)cc2)s1 | 10%[57.5 µM]
COCCn1c(=O)c(-c2ccc(Cl)cc2)nc2cnc(Oc3ccccc3)nc21 | 2%
COC(=O)N[C@@H](c1ccc(Br)cc1)C(C(=O)OC)C(=O)OC | -5%
COC(=O)c1ccc(C(NC(=O)OCc2ccccc2)/C(F)=C/[C@@H](C)C(=O)Nc2ccc(OC)cc2)cc1 (stereo not given in full) | 1%
CC(C)[C@@H](CC(=O)N[C@@H]1CCCC[C@H]1C(=O)N[C@H](CC(=O)N[C@@H](CCC(=O)O)CC(=O)O)Cc1c[nH]c2ccccc12)NC(=O)C[C@H](Cc1ccccc1)NC(=O)[C@@H]1CCCC[C@H]1N | -8%
CCOC(=O)N1CCc2c(sc(NC(=O)CN3CCOCC3)c2C(=O)Nc2ccccc2)C1 | 35µM*
COCc1ccc(CN2CCc3c([nH]c4ccccc34)C2C(C)(C)C)o1 (stereo not given) | -5%
Cc1nc2ccc(S(=O)(=O)Nc3cccc(-c4nc5cccnc5s4)c3)cc2s1 | 25µM*
Cc1ccc(C(=O)N/C(=C/c2ccco2)C(=O)O)cc1 | -4%
CCOC(=O)C1CCN(S(=O)(=O)c2ccc(C(C)(C)C)cc2)CC1 | 0%
CCOC(=O)C1CCN(C2=C(NS(=O)(=O)c3ccc(Cl)cc3)C(=O)c3ccccc3C2=O)CC1 | 32µM*
O=C(OCC1OC(OC(=O)c2cc(O)c(O)c(OC(=O)c3cc(O)c(O)c(O)c3)c2)[C@@H](OC(=O)c2cc(O)c(O)c(OC(=O)c3cc(O)c(O)c(O)c3)c2)C(OC(=O)c2cc(O)c(O)c(OC(=O)c3cc(O)c(O)c(O)c3)c2)C1OC(=O)c1cc(O)c(O)c(OC(=O)c2cc(O)c(O)c(O)c2)c1)c1cc(O)c(O)c(OC(=O)c2cc(O)c(O)c(O)c2)c1 (stereo not given in full) | 7.9µM*
COC(CNC(=O)c1cccnc1)OC | 1%
COCCNC(=O)C1(C)C=CCN1C(C)=O (stereo not given) | -5%
Cc1ccc(Nc2nc3ccccc3nc2Nc2c(C)n(C)n(-c3ccccc3)c2=O)cc1 | 8%
COC(=O)c1c(NC(=O)c2ccccc2)sc2c1CC(C)(C)NC2(C)C | 3%[57.5 µM]
SMILES | ERK EGF block
S=C1NCCc2ccccc2C1c1ccccc1Cl (stereo not given) | 12%
CC(C)C[C@@H](CC(=O)N[C@@H](CCC(=O)O)CC(=O)O)NC(=O)[C@@H]1CNCC[C@H]1NC(=O)C[C@@H](NC(=O)C[C@H](CO)NC(=O)[C@@H]1CNCC[C@H]1N)C(C)C | 4%
Cn1cccc1/C=N/N1CCN(c2ccccn2)CC1 | 30%
Cc1ccc(NCCC(=O)c2ccccc2)cc1Cl | -1%[57.5 µM]
CCOC(=O)N1CCc2c(sc(NC(=O)CN3CCOCC3)c2C#N)C1 | -8%[57.5 µM]
O=S(=O)(CCC(F)=C(F)F)c1nnnn1C1CCCCC1 | -9%
COc1ccc(C=C2C(=O)c3ccccc3C2=O)cc1O | -2%
O=C(COc1ccccc1[N+](=O)[O-])Nc1ccc(CN2CCOCC2)cc1 | 3%
CCOc1ccc2[nH]c3c(N4CCC5(CC4)OCCO5)ncnc3c2c1 | 0%[57.5 µM]
Nc1nc(Cl)nc2c1ncn2[C@@H]1O[C@H](COP(=O)(O)OP(=O)(O)OP(=O)(O)O)[C@H](O)[C@H]1O | 5%
CCC/C=C(\CCC)C(NS(=O)(=O)c1ccc(C(F)(F)F)cc1)c1ccc(-c2ccccc2)cc1 (stereo not given) | -1%
Cc1ccc(Nc2c([N+](=O)[O-])c(=O)oc3ccccc23)cc1 | 5%
COc1cccc(-c2cc(=O)c3ccccc3o2)c1N | 5µM*!
O=C(c1cnccn1)N1CCC2(CC1)CN(Cc1cc(C(F)(F)F)cc(C(F)(F)F)c1)C2 | -8%
O=C1c2c(O)ccc(O)c2C(=O)c2c(NCCNCCO)ccc(NCCNCCO)c21 | 20µM*!
O=[N+]([O-])c1cccc(/C=N/Nc2nnc(-c3ccccc3)c(-c3ccccc3)n2)c1 | -17%
COc1ccc2c(c1)C(=O)[C@H](OC(=O)NCc1ccco1)[C@@H](c1ccc(OC)c(Br)c1)O2 | 1%
CO[C@H]1C=CO[C@@]2(C)Oc3c(C)c(O)c4c(O)c(c(C=NN5CCN(C6CCCC6)CC5)c(O)c4c3C2=O)NC(=O)C(C)=CC=C[C@H](C)[C@H](O)[C@@H](C)[C@@H](O)[C@@H](C)[C@H](OC(C)=O)[C@@H]1C | 8.9µM*
CC/C=C\C/C=C\C/C=C\C/C=C\C/C=C\CCC(=O)O[C@H](COCCCCCCCCCCCCCCCC)COP(=O)([O-])OCC[N+](C)(C)C | 1%
Cc1ccc(S(=O)(=O)NC(=O)O[C@@H]2C(=O)c3cc(Br)ccc3O[C@H]2c2ccc3c(c2)OCO3)cc1 | 5%
O=C1C=C(O)c2cccc(O)c2C1=O | -16%[57.5 µM]
CC(=O)/C=C/c1ccccc1O | -3%
CC(NC(=O)C12CC3CC(CC(C3)C1)C2)C(=O)N/N=C/C1=C(N2CCOCC2)C(=C\c2cccc([N+](=O)[O-])c2)/CC1 (stereo not given) | 19%
COC(=O)Cc1ccc(NC(=S)NCCO)cc1 | -6%[57.5 µM]
COc1cccc([C@@H]2Oc3ccc(OC)cc3C[C@H]2O)c1 | -8%

Compound activity from PubChem.
